Bioassay records (PubChem BioAssay)
mHTT CaM bind: inhibitors of human mutant huntingtin-calmodulin interaction | P42858 | AlphaScreen His-mHTT/GST-CaM binding, luminescence | inhibition, % at 15 µM | 190,000 compounds, 3.6% hits | AID 1671202;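 note: 0% = both proteins with DMSO and 100% = one protein alone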
Pf apPOL inh: Pf-apPOL DNA polymerase inhibition; inhibition, % at 10 µM; 210,000 compounds, 0.25% hits; Recombinant Pf-apPOL, molecular beacon fluorescence, 1.5 h
The depositor's hits bear a star; / = no result given. Sampled rows, rich in hits. Any-hit rate of the full collection: about 3.6%. Cut-off read from the data, not from the text of the source: active = inhibition above about 50%; inactive = the rest.

SMILES	mHTT CaM bind	Pf apPOL inh
CC(C)N(C(=O)c1ccccc1F)C(C)C	81.7*	-5.7
Cc1ccc(C)c(S(=O)(=O)N2CCc3c(c(COCc4ccccc4F)nn3C)C2)c1	11.8	-2.8
COc1ccc(C(=O)Nc2ccc(I)cc2)c(OC)c1	1.7	-2.1
C=CCn1c(SCC(=O)Nc2ccc(OC)cc2)nnc1C(c1ccccc1)c1ccccc1	17.2	97.4*
Cc1ccc(NC(=O)Cc2nc(-c3ccccc3)n[nH]2)cc1F	-3.5	-5.9
COC(=O)c1ccc(Cn2cnc3c(nnn3-c3ccc(OC(F)(F)F)cc3)c2=O)o1	-4.7	2.1
NNc1nc(Nc2ccccc2)nc(N2CCCCC2)n1	99.4*	-4.3
COc1ccc(C(=O)Nc2nc3ccc(C)cc3s2)cc1[N+](=O)[O-]	1.9	-23.1
CC(=O)NC(c1ccc(C(C)C)cc1)c1cc(Cl)c2cccnc2c1O (stereo not drawn)	100.0*	11.9
Cc1noc(-c2ccc(C(C)(C)C)cc2)c1C(=O)NCc1ccccc1	5.9	-5.3
Cc1ccc(S(=O)(=O)N2CCC(Oc3cccc(C(F)(F)F)c3)CC2)cc1	94.7*	-9.9
O=C(NCCCn1ccnc1)Nc1cccc(Cl)c1	88.7*	0.5
COc1ccc(C)cc1NC(=O)N1CC2CCCN2c2ccccc21 (stereo not drawn)	83.3*	-0.1
CC1=Nc2ccccc2NC(=O)C1Cc1ccccc1 (stereo not drawn)	91.1*	-9.0
COc1ccc(CNc2ccc(F)cc2C)cc1C	25.7	-11.6
COc1ccccc1C(=O)N1CCCC(c2ccnc(Nc3ccccc3C)n2)C1 (stereo not drawn)	52.0*	-4.7
c1ccc2nc(-c3nc4ccccc4[nH]3)ccc2c1	3.3	9.4
O=C(Cn1ccc2ccccc2c1=O)Nc1cccc(C(F)(F)F)c1	-6.0	-9.1
COCCN1C(=O)c2ccccc2C(C(=O)N(C)c2ccc(C(C)C)cc2)C1c1ccc(F)cc1 (stereo not drawn)	57.0*	-1.6
CNC(=O)N1CCCN(C2CCN(Cc3ccc(F)cc3)C2=O)CC1 (stereo not drawn)	1.0	1.0
CC(C)C(=O)NC(c1ccco1)c1cc([N+](=O)[O-])c2cccnc2c1O (stereo not drawn)	100.0*	-19.3
CC(Nc1cc(N2CCN(C(=O)c3cccs3)CC2)ccc1[N+](=O)[O-])c1ccccc1 (stereo not drawn)	35.0	3.4
Cc1cc(NC(=O)CSc2nnc(Cc3c(C)[nH]c(=O)[nH]c3=O)o2)no1	-20.0	-1.6
O=C(c1nn2c(c1Cl)NC(c1ccccc1)CC2C(F)(F)F)N1CCc2ccccc2C1 (stereo not drawn)	72.0*	-2.8
CC(C)C1C(=O)N(Cc2cn(Cc3ccco3)nn2)CCS(=O)(=O)N1Cc1ccc(-c2ccncc2)cc1 (stereo not drawn)	23.0	-0.1
SMILES	mHTT CaM bind	Pf apPOL inh
CC(C)CC(=O)Nc1cccn2nc(C(C)C)nc12	-5.2	-0.9
COC(=O)c1cnc2nc(C)ccc2c1Nc1cccc(C#N)c1	4.5	-6.3
CN1CCN(C(=O)c2cc3nc(-c4ccc(Cl)c(Cl)c4)cc(C(F)(F)F)n3n2)CC1	1.0	-4.8
COc1ccc(S(=O)(=O)NCCC2CCN(C(=O)c3ccccc3)CC2)cc1Cl	22.6	0.4
CCOc1ccccc1NC(=O)CSC1=Nc2ccccc2NC(CC(=O)OC)=C1	18.0	0.5
O=C1N(CN2CCN(C(c3ccccc3)c3ccccc3)CC2)c2ccccc2C12OCCCO2	3.0	0.6
COc1cccc(/C=C2\C(=O)NN(c3ccc(Br)cc3)C2=O)c1	7.0	1.1
O=C(CC1COc2ccccc2NC1=O)Nc1cccc(C(F)(F)F)c1 (stereo not drawn)	-8.7	-0.9
Cc1ccc(NC(=O)N2CCCC(C)(C(=O)NCc3ccccc3)C2)c(C)c1 (stereo not drawn)	11.1	-6.1
CCCc1sc(NC(=O)c2cc(OC)c(OC)c(OC)c2)nc1-c1ccc(OC)c(OC)c1	54.7*	-1.1
CC1(C)CC(CCN(Cc2ccccc2)C(=O)c2ccco2)(c2ccccc2)CCO1 (stereo not drawn)	25.6	-0.7
COc1ccc(C(=O)N2CCC3(CC2)NC(=O)N(Cc2ccc(C)cc2)C3=O)cc1F	4.0	-9.1
CC1C(=O)N(Cc2cn(Cc3ccco3)nn2)CCS(=O)(=O)N1Cc1ccc(-c2ccccc2)cc1 (stereo not drawn)	62.7*	-0.8
NC(=Nc1nc(=O)c2ccccc2s1)NC(=O)Nc1ccc(F)cc1	3.0	15.1
Cn1nc(COc2ccccc2)c2c1CCN(S(=O)(=O)C1CC1)C2	2.6	-5.6
Cc1ccc(CN2CCC(CNC(=O)Nc3ccc(F)c(Cl)c3)CC2)cc1	15.4	-2.5
CS(=O)(=O)N1CCCc2cc(NC(=O)c3ccc([N+](=O)[O-])cc3Cl)ccc21	-1.6	-3.9
CCc1ccc(C2N(c3ccc(F)cc3)C(=O)C3CCCN32)cc1 (stereo not drawn)	5.2	0.6
Cn1cc(C(=O)NCCN2CCOCC2)c2c3ccccc3n(C)c2c1=O	-1.0	-5.2
COc1ccc(OCC(=O)N2CCc3c(c(C(=O)NCc4ccccc4)nn3C)C2)cc1	-0.9	-12.1
COc1ccc(OC)c(C2N(c3ccc(Cl)c(Cl)c3)C(=O)C3CCCN32)c1 (stereo not drawn)	100.1*	-2.1
Cc1cccc(-n2nc3c(c2NC(=O)c2ccco2)CSC3)c1	72.0*	2.5
Cc1cc(O)c(NC(=O)c2ccc([N+](=O)[O-])cc2Cl)cc1C	5.9	0.0
